Values joined by “and” are separate entries in the source; they are usually repeats but may differ in a detail not shown here. Equal entries are not always repeated. Some structures have more than one record in an assay (separate samples or runs), and their calls can disagree. Active and inactive are the calls of the source. The calls were made as follows: active = hit-call score of the fitted dose curve at least 0.9, where 1 is the maximum; inactive = score below 0.9.
Assays:
[1] = target: Nuclear respiratory factor 1 (Homo sapiens) (UniProt Q16656); assay: ATG_NRF1_CIS: Attagene CIS-FACTORIAL HepG2 Assay for human Nuclear Respiratory Factor 1 (NRF1) Orphan Gene (AID 2282987); conditions: HepG2 NRF1 cis-element reporter, Attagene multiplex; actives raise or lower the signal
Procedure, shortened: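 HepG2 cells transiently transfected with multiple cis-regulated reporter units, exposed 24 h. Reporter mRNAs measured by RT-PCR, fluorescent labelling, HpaI digestion and capillary electrophoresis; bidirectional fitting against DMSO.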

[2] = ATG_NFI_CIS: Attagene CIS-FACTORIAL HepG2 Assay for human Nuclear Factor I (NFI) (AID 2282989); conditions: HepG2 cis-regulatory reporter, NFI response element transcription; actives raise or lower the signal
Procedure, shortened: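 HepG2 cells transiently transfected with cis-element-driven multiplexed reporter transcription units, dosed for 24 h. Reporter mRNA quantified by RT-PCR, fluorescent labelling, HpaI digestion and capillary electrophoresis; bidirectional fit versus DMSO baseline.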

[3] = target: Myc proto-oncogene protein (Homo sapiens) (UniProt P01106); assay: ATG_Myc_CIS: Attagene CIS-FACTORIAL HepG2 Assay for human Myelocytomatosis (Myc) Proto-Oncogene Transcription Factor (AID 2282990); conditions: HepG2, Attagene cis-reporter transcription factor activity; actives raise or lower the signal
Procedure, shortened: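 DMSO-normalised, bidirectionally fitted reporter mRNA signal. HepG2 cells transfected with cis reporter constructs, treated 24 h; transcripts detected by RT-PCR, 6-FAM primer extension and CE.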

[4] = ATG_NF_kB_CIS: Attagene CIS-FACTORIAL HepG2 Assay for human Nuclear Factor Kappa B (NF-kB) (AID 2282991); conditions: HepG2 Attagene cis-factorial NF-kB reporter mRNA; actives raise or lower the signal
Procedure, shortened: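 HepG2 cells transfected with cis-promoter-driven reporter units, so endogenous transcription factor activity is measured. Reporter mRNA quantified 24 h after dosing by RT-PCR and capillary electrophoresis, with bidirectional fitting against DMSO.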

[5] = ATG_NRF2_ARE_CIS: Attagene CIS-FACTORIAL HepG2 Assay for human Nuclear Factor Erythroid 2 Related Factor 2 (NFR2) response to Antioxidant Response Elements (ARE) (AID 2282992); conditions: HepG2 Attagene ARE/NRF2 reporter, transcription factor activity; actives raise or lower the signal
Procedure, shortened: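 Endogenous transcription factor activity read out as reporter transcript levels (RT-PCR plus capillary electrophoresis, fluorescence) in transiently transfected HepG2 cells. Measured at 24 h after dosing; gain or loss of signal fitted versus DMSO.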

[6] = BSK_3C_TissueFactor: BioMAP Diversity Plus: 3C Assay for Tissue Factor Biomarker Activity (AID 2282997); conditions: BioMAP 3C HUVEC, tissue factor biomarker readout; actives raise or lower the signal
Procedure, shortened: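 Cells used were primary human umbilical vein endothelial cells. They were dosed with chemical, and after 24 h Tissue Factor was quantified by ELISA. Curves were fitted bidirectionally with DMSO as baseline.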

[7] = BSK_3C_uPAR: BioMAP Diversity Plus: 3C Assay for Urokinase-type plasminogen activator receptor (uPAR) Biomarker Activity (AID 2282998); conditions: BioMAP 3C HUVEC, uPAR biomarker ELISA; actives raise or lower the signal
Procedure, shortened: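 Human umbilical vein endothelial primary cells were exposed to test chemical for 24 h. Cell-surface uPAR was then quantified by ELISA, and responses were fitted bidirectionally against DMSO as negative control and baseline.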

[8] = ATG_Oct_MLP_CIS: Attagene CIS-FACTORIAL HepG2 Assay for human Octamer-Binding Transcription Factor (Oct) (AID 2282993); conditions: HepG2 Attagene cis-factorial Oct reporter, mRNA; actives raise or lower the signal
Procedure, shortened: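 HepG2 cells transiently transfected with cis-promoter-driven multiplexed reporter transcription units, dosed for 24 h. Reporter mRNA quantified by RT-PCR, fluorescent labelling, HpaI digestion and capillary electrophoresis; bidirectional fits versus DMSO baseline.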

[9] = target: Cellular tumor antigen p53 (Homo sapiens) (UniProt P04637); assay: ATG_p53_CIS: Attagene CIS-FACTORIAL HepG2 Assay for human p53 Transcription Factor (AID 2282994); conditions: HepG2 p53 cis-element reporter, Attagene mRNA; actives raise or lower the signal
Procedure, shortened: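 Endogenous p53 activity read in transiently transfected HepG2 from a cis-element-driven reporter transcript after 24 h exposure. RNA reverse-transcribed, PCR-amplified, fluorescently labelled and sized by capillary electrophoresis; gain or loss fitted against DMSO baseline.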

Measured: AC50

Sequence of Cellular tumor antigen p53 (Homo sapiens) (P04637 whole entry, looked up): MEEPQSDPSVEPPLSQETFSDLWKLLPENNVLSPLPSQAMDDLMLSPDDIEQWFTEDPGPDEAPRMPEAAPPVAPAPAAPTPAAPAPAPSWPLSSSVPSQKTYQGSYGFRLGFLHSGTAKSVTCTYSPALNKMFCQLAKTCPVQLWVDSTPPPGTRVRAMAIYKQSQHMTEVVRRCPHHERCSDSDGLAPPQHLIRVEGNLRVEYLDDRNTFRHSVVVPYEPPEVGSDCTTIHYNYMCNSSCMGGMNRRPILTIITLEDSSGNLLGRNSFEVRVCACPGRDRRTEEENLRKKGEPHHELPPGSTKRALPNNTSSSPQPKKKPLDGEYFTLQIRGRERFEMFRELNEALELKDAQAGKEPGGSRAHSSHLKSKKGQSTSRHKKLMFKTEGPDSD
Sequence of Myc proto-oncogene protein (Homo sapiens) (P01106 whole entry, looked up): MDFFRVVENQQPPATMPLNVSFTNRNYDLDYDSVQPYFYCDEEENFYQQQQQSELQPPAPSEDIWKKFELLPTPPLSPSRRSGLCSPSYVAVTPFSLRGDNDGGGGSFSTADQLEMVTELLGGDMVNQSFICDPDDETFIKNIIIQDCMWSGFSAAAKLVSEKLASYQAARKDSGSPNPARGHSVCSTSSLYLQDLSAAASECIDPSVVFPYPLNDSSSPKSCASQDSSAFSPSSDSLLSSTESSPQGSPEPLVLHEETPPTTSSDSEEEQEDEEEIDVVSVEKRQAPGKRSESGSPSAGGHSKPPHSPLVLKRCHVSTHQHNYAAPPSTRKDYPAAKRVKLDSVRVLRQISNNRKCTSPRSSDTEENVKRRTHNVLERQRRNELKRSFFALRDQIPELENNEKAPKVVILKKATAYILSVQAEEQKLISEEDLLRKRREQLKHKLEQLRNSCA
Sequence of Nuclear respiratory factor 1 (Homo sapiens) (Q16656 whole entry, looked up): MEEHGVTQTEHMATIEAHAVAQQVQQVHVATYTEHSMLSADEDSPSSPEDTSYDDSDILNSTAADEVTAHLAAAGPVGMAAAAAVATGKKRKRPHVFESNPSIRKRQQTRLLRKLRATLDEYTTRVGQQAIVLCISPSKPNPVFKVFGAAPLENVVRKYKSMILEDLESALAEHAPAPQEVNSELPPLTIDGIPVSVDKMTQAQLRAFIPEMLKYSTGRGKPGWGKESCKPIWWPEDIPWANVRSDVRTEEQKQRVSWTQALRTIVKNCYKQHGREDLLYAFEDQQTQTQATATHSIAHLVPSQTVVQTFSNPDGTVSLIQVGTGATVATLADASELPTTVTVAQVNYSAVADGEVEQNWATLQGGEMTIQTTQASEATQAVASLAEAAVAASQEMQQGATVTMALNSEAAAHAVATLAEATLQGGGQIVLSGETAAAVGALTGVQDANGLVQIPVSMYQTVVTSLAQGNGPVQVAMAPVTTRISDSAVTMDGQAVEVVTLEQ

COC(=O)c1c(Cl)nn(C)c1S(=O)(=O)NC(=O)Nc1nc(OC)cc(OC)n1
not listed: [8] | [9]
inactive: all other assays above

CC(=O)S[C@@H]1CC2=CC(=O)CC[C@]2(C)[C@H]2CC[C@@]3(C)[C@@H](CC[C@@]34CCC(=O)O4)[C@H]12
active: [3] 7.76 µM | [5] 100 µM | [6] 16.1 µM | [7] 27.8 µM
inactive: [1] | [2] | [3] | [5]

CCCCC(CC)CN1C(=O)C2C3C=CC(C3)C2C1=O (stereo unspecified)
active: [5] 16.7 µM | [7] 32.2 µM
not listed: [8] | [9]
inactive: all other assays above

CCCCCCC(C)OC(=O)COc1nc(F)c(Cl)c(N)c1Cl (stereo unspecified)
active: [6] 34.4 µM | [7] 37.8 µM
inactive: all other assays above

COC(=O)c1ccc(I)cc1S(=O)(=O)NC(=O)Nc1nc(C)nc(OC)n1
not listed: [4] | [9]
inactive: all other assays above

OB(O)O
not listed: [4] | [9]
inactive: all other assays above

CC(=O)[C@H]1CC[C@H]2[C@@H]3CCC4=CC(=O)CC[C@]4(C)[C@H]3CC[C@]12C
active: [5] 33.4 µM and 16.3 µM | [6] 13.1 µM | [7] 5.32 µM
inactive: [1] | [2] | [3] | [5]

CCCCC(CC)COC(=O)c1ccccc1C(=O)O (stereo unspecified)
active: [5] 21.9 µM
not listed: [4]
inactive: all other assays above

CCCCCOC(=O)COc1cc(N2C(=O)C3=C(CCCC3)C2=O)c(F)cc1Cl
inactive: [1] | [2] | [3] | [6] | [7]
active: [5] 20.7 µM

S=C(S)NCCNC(=S)S.[Mn+2].[S-]C([S-])=NCCN=C([S-])[S-].[Zn+2]
inactive: [1] | [2] | [3] | [5] | [6] | [7]
active: [6] 6.82 µM [middle of 6 runs]

CCOC(=O)C(C)Oc1ccc(Oc2nc3ccc(Cl)cc3o2)cc1 (stereo unspecified)
active: [7] 13 µM
not listed: [8] | [9]
inactive: all other assays above

CCCOC(=O)NCCCN(C)C
not listed: [4] | [8]
inactive: all other assays above

CCOC(=O)COc1cc(-n2ncc(C(F)(F)F)c(C)c2=O)c(F)cc1Cl
not listed: [4] | [8] | [9]
inactive: all other assays above

Cc1nn(C)c(Oc2ccccc2)c1C=NOCc1ccc(C(=O)OC(C)(C)C)cc1
active: [2] 0.0424 µM | [5] 0.0249 µM | [7] 7.77 µM
inactive: [1] | [3] | [6]

CSC(=O)c1cccc2nnsc12
not listed: [4] | [9]
inactive: all other assays above

C=CCOC(Cn1ccnc1)c1ccc(Cl)cc1Cl (stereo unspecified)
active: [3] 75.3 µM | [5] 5.64 µM
inactive: [1] | [2] | [6] | [7]

Oc1ccc(C(c2ccc(O)cc2)C(Cl)(Cl)Cl)cc1
active: [6] 36.4 µM | [7] 31.5 µM
inactive: [1] | [2] | [3] | [5]

CCN(CC)C(=O)c1cccc(C)c1
not listed: [4] | [8] | [9]
inactive: all other assays above

COCCO
not listed: [4] | [8] | [9]
inactive: all other assays above

C#CCOC(=O)[C@@H](C)Oc1ccc(Oc2ncc(Cl)cc2F)cc1
not listed: [4] | [9]
inactive: all other assays above

COc1c(Cl)ccc(Cl)c1C(=O)O
not listed: [4] | [9]
inactive: all other assays above

CCOC(=O)c1ccc(O)cc1
not listed: [4] | [8] | [9]
inactive: all other assays above

CCCN(CCC)c1c([N+](=O)[O-])cc(C(F)(F)F)c(N)c1[N+](=O)[O-]
active: [4] 50 µM | [5] 5.51 µM | [6] 36.5 µM | [7] 31.8 µM
inactive: [1] | [2] | [3]

O=C(O)c1ccccc1
not listed: [4] | [8] | [9]
inactive: all other assays above

C[C@]12CC[C@@H]3c4ccc(O)cc4C[C@@H](CCCCCCCCCS(=O)CCCC(F)(F)C(F)(F)F)[C@H]3[C@@H]1CC[C@@H]2O (stereo partly specified)
not listed: [8] | [9]
inactive: all other assays above

COC(=O)CSc1cc(N=c2sc(=O)n3n2CCCC3)c(F)cc1Cl
active: [5] 27.2 µM
not listed: [4] | [9]
inactive: all other assays above

CN(C)C(=O)Nc1ccc(Cl)c(Cl)c1
active: [5] 23.6 µM and 13.1 µM | [8] 146 µM and 30.3 µM
not listed: [4]
inactive: all other assays above

S=C([S-])NCCNC(=S)[S-].[Mn+2]
not listed: [4] | [8] | [9]
inactive: all other assays above

CCCCOC(=O)C(C)Oc1ccc(Oc2ccc(C(F)(F)F)cn2)cc1 (stereo unspecified)
not listed: [8] | [9]
inactive: all other assays above

CCCN(CCC)C(=O)SCC
not listed: [4] | [8]
inactive: all other assays above

CC(C)(C)[C@@H](O)[C@@H](Cc1ccc(Cl)cc1)n1cncn1
active: [5] 13.4 µM
not listed: [8] | [9]
inactive: all other assays above

CCOC(=O)C(C)Oc1ccc(Oc2cnc3cc(Cl)ccc3n2)cc1 (stereo unspecified)
not listed: [4] | [8] | [9]
inactive: all other assays above

CC1(C)C(C=C(Cl)Cl)C1C(=O)OCc1cccc(Oc2ccccc2)c1 (stereo unspecified)
active: [5] 6.5 µM
not listed: [4]
inactive: all other assays above

N[C@@H](Cc1cc(I)c(Oc2ccc(O)c(I)c2)c(I)c1)C(=O)O
inactive: [1] | [2] | [3] | [6] | [7]

Reference: PubChem BioAssay (EPA / NIEHS)
